Data reported in PubChem BioAssay (EPA / NIEHS).
Several values for one entry are separate records, joined by “and”; a condition that tells them apart may be missing. Equal entries are not always repeated. Where a structure was tested more than once in an assay, its records may differ in their call. Activity calls are given as the source filed them. The calls were made as follows: active = hit-call score of the fitted dose curve at least 0.9, where 1 is the maximum; inactive = score below 0.9.

Assays:
Conditions in all cases: mRNA level, 48 h; actives raise or lower the signal
[1] = read-out: Lipase C (LIPC), LIPC (gene 3990); assay: LTEA_HepaRG_LIPC: Life Technologies and Expression Analysis (LTEA) Assay for Lipase C (LIPC) using HepaRG (AID 2283514)
How it was run: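 Read-out is LIPC transcript level by TaqMan qRT-PCR, normalized to three housekeeping genes, after 48 h chemical treatment of human HepaRG liver cells. Curves span eight concentrations topping at 100 uM; activity in either direction scored relative to 0.5% DMSO.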

[2] = read-out: Lipoprotein lipase (LPL), LPL (gene 4023); assay: LTEA_HepaRG_LPL: Life Technologies and Expression Analysis (LTEA) Assay for Lipoprotein lipase (LPL) using HepaRG (AID 2283515)
How it was run: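 Read-out is LPL transcript level by qRT-PCR, normalized to three housekeeping genes and fitted bidirectionally against the DMSO control. Human HepaRG cells received chemicals for 48 h at up to 100 uM.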

[3] = read-out: MicroRNA 122 (MIR122), gene 406906; assay: LTEA_HepaRG_MIR122: Life Technologies and Expression Analysis (LTEA) Assay for MicroRNA 122 (MIR122) using HepaRG (AID 2283516); also: the transcript read is the microRNA miR-122
How it was run: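 Differentiated human HepaRG cells in serum-free induction medium exposed 48 h to 8 half-log concentrations from 100 uM in 0.5% DMSO, duplicate. MIR122 quantified by Fluidigm TaqMan qRT-PCR, normalised to ACTB, GAPDH, POLR2A; fold change fitted bidirectionally versus DMSO.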

[4] = read-out: matrix metalloproteinase-10 (MMP10), MMP10 (gene 4319); assay: LTEA_HepaRG_MMP10: Life Technologies and Expression Analysis (LTEA) Assay for matrix metalloproteinase-10 (MMP10) using HepaRG (AID 2283517)
How it was run: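 Gain or loss of MMP10 mRNA is fitted relative to the 0.5% DMSO vehicle. The human hepatic line HepaRG receives a 48-hour serum-free exposure, in duplicate, with a maximum concentration of 100 uM.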

MYC, MYC (gene 4609) = assay: LTEA_HepaRG_MYC: Life Technologies and Expression Analysis (LTEA) Assay for MYC using HepaRG (AID 2283518)
How it was run: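 MYC transcript changes, up or down relative to 0.5% DMSO, from TaqMan qRT-PCR normalized to three housekeeping genes. Human HepaRG cultures received chemicals for 48 h at eight half-log concentrations up to 100 uM, in duplicate.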

[5] = read-out: matrix metalloproteinase-3 (MMP3), MMP3 (gene 4314); assay: LTEA_HepaRG_MMP3: Life Technologies and Expression Analysis (LTEA) Assay for matrix metalloproteinase-3 (MMP3) using HepaRG (AID 2283519)
How it was run: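 HepaRG, human; 48 h dosing, 8 conc. (max 100 uM, half-log), duplicate, 0.5% DMSO. Readout: MMP3 transcript by Fluidigm TaqMan qRT-PCR, ACTB/GAPDH/POLR2A-normalised. Gain or loss fitted vs DMSO.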

[6] = read-out: Paternally Expressed 10 (PEG10), PEG10 (gene 23089); assay: LTEA_HepaRG_PEG10: Life Technologies and Expression Analysis (LTEA) Assay for Paternally Expressed 10 (PEG10) using HepaRG (AID 2283520)
How it was run: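 Differentiated HepaRG cells exposed 48 h in serum-free induction medium to eight half-log concentrations topping at 100 uM, 0.5% DMSO, in duplicate. PEG10 mRNA quantified by TaqMan qRT-PCR, normalized to ACTB, GAPDH and POLR2A; bidirectional fit versus DMSO.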

[7] = read-out: Nuclear factor NF-kappa-B p105 subunit (Homo sapiens) (UniProt P19838); assay: LTEA_HepaRG_NFKB1: Life Technologies and Expression Analysis (LTEA) Assay for Nuclear Factor Kappa B Subunit 1 (NFKB1) using HepaRG (AID 2283521)
How it was run: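 Differentiated human HepaRG cells in serum-free induction medium with 0.5% DMSO were exposed for 48 h to eight half-log concentrations, top 100 uM, in duplicate. NFKB1 mRNA measured by Fluidigm TaqMan qRT-PCR, normalised to ACTB, GAPDH and POLR2A; bidirectional fit versus DMSO.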

[8] = read-out: Protein phosphatase 2A (PPP2R4), PTPA (gene 5524); assay: LTEA_HepaRG_PPP2R4: Life Technologies and Expression Analysis (LTEA) Assay for Protein phosphatase 2A (PPP2R4) using HepaRG (AID 2283522)
How it was run: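 Differentiated human HepaRG cells in serum-free induction medium were exposed 48 h to 8 concentrations (top 100 µM, half-log steps, duplicate) in 0.5% DMSO. PPP2R4 mRNA was measured by TaqMan qRT-PCR, normalised to ACTB, GAPDH and POLR2A, and fitted bidirectionally versus DMSO.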

[9] = read-out: Phosphatase and tensin (PTEN), PTEN (gene 5728); assay: LTEA_HepaRG_PTEN: Life Technologies and Expression Analysis (LTEA) Assay for Phosphatase and tensin (PTEN) using HepaRG (AID 2283523)
How it was run: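 Read-out is PTEN transcript level by multiplexed TaqMan qRT-PCR after 48 h chemical treatment of human HepaRG cultures in serum-free induction medium. Concentrations spanned 100 uM downward in half-log steps, 0.5% DMSO throughout; activity fitted in both directions against vehicle.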

[10] = read-out: solute carrier (SLC22A1), SLC22A1 (gene 6580); assay: LTEA_HepaRG_SLC22A1: Life Technologies and Expression Analysis (LTEA) Assay for solute carrier (SLC22A1) using HepaRG (AID 2283524)
How it was run: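 HepaRG (human liver line), 48 h dosing in serum-free induction medium; 8 conc., half-log down from 100 uM, 0.5% DMSO vehicle, duplicates. Endpoint: SLC22A1 mRNA, qRT-PCR, housekeeping-normalized; gain/loss fit vs DMSO.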

[11] = read-out: Pyruvate Dehydrogenase Kinase 4 (PDK4), PDK4 (gene 5166); assay: LTEA_HepaRG_PDK4: Life Technologies and Expression Analysis (LTEA) Assay for Pyruvate Dehydrogenase Kinase 4 (PDK4) using HepaRG (AID 2283525)
How it was run: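 In this multiplexed human HepaRG expression assay, cells are treated 48 h with test chemicals across an eight-point range starting at 100 uM. PDK4 mRNA changes, normalized to ACTB/GAPDH/POLR2A, are fitted in both directions relative to vehicle.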

[12] = read-out: NAD(P)H dehydrogenase [quinone] 1 (NQO1), NQO1 (gene 1728); assay: LTEA_HepaRG_NQO1: Life Technologies and Expression Analysis (LTEA) Assay for NAD(P)H dehydrogenase [quinone] 1 (NQO1) using HepaRG (AID 2283526)
How it was run: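 Differentiated human HepaRG cells in serum-free induction medium, dosed in duplicate for 48 h at 8 half-log concentrations up to 100 uM in 0.5% DMSO. NQO1 mRNA by qRT-PCR normalized to ACTB, GAPDH, POLR2A; bidirectional fit versus DMSO baseline.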

[13] = read-out: Nuclear factor erythroid 2-related factor 2 (Homo sapiens) (UniProt Q16236); assay: LTEA_HepaRG_NFE2L2: Life Technologies and Expression Analysis (LTEA) Assay for Nuclear factor erythroid 2-related factor 2 (NFE2L2) Transcription Factor using HepaRG (AID 2283527);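 also: TaqMan qRT-PCR transcript level normalised to ACTB GAPDH and POLR2A housekeeping genes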
How it was run: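 Transcript level of NFE2L2 is the read-out, measured by microfluidic TaqMan qRT-PCR and normalized to three housekeeping genes. Human HepaRG cultures received test chemical for 48 h at up to 100 uM in half-log steps. Gain or loss of signal is fitted relative to 0.5% DMSO.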

[14] = read-out: succinate dehydrogenase complex iron sulfur subunit B (SDHB), SDHB (gene 6390); assay: LTEA_HepaRG_SDHB: Life Technologies and Expression Analysis (LTEA) Assay for succinate dehydrogenase complex iron sulfur subunit B (SDHB) using HepaRG (AID 2283528)
How it was run: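 HepaRG cells (~100,000/well, plated 48 h) exposed in duplicate for 48 h in serum-free induction medium to 8-point half-log series from 100 uM in 0.5% DMSO; mRNA by qRT-PCR normalised to ACTB, GAPDH, POLR2A; bidirectional fit versus DMSO.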

[15] = read-out: Signal transducer and activator of transcription 3 (Homo sapiens) (UniProt P40763); assay: LTEA_HepaRG_STAT3: Life Technologies and Expression Analysis (LTEA) Assay for Signal transducer and activator of transcription (STAT3) using HepaRG (AID 2283529)
How it was run: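 Read-out is STAT3 mRNA level by qRT-PCR, normalized to three housekeeping genes, in human HepaRG liver cells treated for 48 h. Concentrations ran from 100 uM downward in half-log steps; curves were fitted for gain or loss relative to 0.5% DMSO.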

[16] = read-out: solute carrier (SLCO1B1), SLCO1B1 (gene 10599); assay: LTEA_HepaRG_SLCO1B1: Life Technologies and Expression Analysis (LTEA) Assay for solute carrier (SLCO1B1) using HepaRG (AID 2283530)
How it was run: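 SLCO1B1 transcript levels were quantified by TaqMan qRT-PCR using three housekeeping genes for normalization. This followed 48 h chemical exposure (100 uM top, half-log, 8 points, 0.5% DMSO) of HepaRG liver cells, with gain or loss fitted relative to DMSO.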

[17] = read-out: sulfotransferase 2A1 (SULT2A1), SULT2A1 (gene 6822); assay: LTEA_HepaRG_SULT2A1: Life Technologies and Expression Analysis (LTEA) Assay for sulfotransferase 2A1 (SULT2A1) using HepaRG (AID 2283531)
How it was run: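 Expression change of SULT2A1, by qRT-PCR with three housekeeping-gene normalization, was scored bidirectionally versus DMSO. Cells: differentiated HepaRG, dosed in duplicate for 48 h across 8 points, highest 100 µM, half-log dilution, 0.5% DMSO.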

[18] = read-out: Transforming Growth Factor (TGFB1), TGFB1 (gene 7040); assay: LTEA_HepaRG_TGFB1: Life Technologies and Expression Analysis (LTEA) Assay for Transforming Growth Factor (TGFB1) Transporter using HepaRG (AID 2283533)
How it was run: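 TGFB1 transcript measured by qRT-PCR with normalisation to three housekeeping genes (ACTB, GAPDH, POLR2A); human HepaRG line treated in duplicate for 48 hr with an 8-point series topping at 100 uM, 0.5% DMSO vehicle, bidirectionally fitted.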

[19] = read-out: Transforming Growth Factor (TGFA), TGFA (gene 7039); assay: LTEA_HepaRG_TGFA: Life Technologies and Expression Analysis (LTEA) Assay for Transforming Growth Factor (TGFA) using HepaRG (AID 2283532)
How it was run: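 HepaRG (human liver line), 48 h exposure, 8 conc. half-log down from 100 uM, 0.5% DMSO vehicle, duplicates; serum-free induction medium. TGFA mRNA by TaqMan qRT-PCR, ACTB/GAPDH/POLR2A normalization; gain/loss fit vs DMSO.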

Measured: AC50

Chain of Signal transducer and activator of transcription 3 (Homo sapiens) (P40763 whole entry, looked up): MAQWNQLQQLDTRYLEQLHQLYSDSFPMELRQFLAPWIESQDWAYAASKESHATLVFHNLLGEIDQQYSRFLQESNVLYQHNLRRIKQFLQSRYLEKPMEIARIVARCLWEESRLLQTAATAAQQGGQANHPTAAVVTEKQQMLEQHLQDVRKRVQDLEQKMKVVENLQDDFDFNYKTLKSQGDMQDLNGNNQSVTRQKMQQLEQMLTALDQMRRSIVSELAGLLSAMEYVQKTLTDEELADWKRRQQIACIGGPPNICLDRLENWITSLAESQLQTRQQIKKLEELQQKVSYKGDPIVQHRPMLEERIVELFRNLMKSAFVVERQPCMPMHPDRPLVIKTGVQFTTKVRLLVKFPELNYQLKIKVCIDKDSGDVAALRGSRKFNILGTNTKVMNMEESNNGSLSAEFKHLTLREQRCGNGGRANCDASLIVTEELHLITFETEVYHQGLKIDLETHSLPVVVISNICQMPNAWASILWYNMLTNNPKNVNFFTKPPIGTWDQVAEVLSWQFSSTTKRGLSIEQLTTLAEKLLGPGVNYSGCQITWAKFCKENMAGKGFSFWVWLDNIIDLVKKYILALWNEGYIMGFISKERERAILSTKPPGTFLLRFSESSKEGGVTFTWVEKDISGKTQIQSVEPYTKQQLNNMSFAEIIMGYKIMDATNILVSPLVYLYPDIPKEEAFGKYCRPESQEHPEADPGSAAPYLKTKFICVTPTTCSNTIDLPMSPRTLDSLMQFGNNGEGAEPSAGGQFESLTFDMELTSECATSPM
Chain of Nuclear factor NF-kappa-B p105 subunit (Homo sapiens) (P19838 whole entry, looked up): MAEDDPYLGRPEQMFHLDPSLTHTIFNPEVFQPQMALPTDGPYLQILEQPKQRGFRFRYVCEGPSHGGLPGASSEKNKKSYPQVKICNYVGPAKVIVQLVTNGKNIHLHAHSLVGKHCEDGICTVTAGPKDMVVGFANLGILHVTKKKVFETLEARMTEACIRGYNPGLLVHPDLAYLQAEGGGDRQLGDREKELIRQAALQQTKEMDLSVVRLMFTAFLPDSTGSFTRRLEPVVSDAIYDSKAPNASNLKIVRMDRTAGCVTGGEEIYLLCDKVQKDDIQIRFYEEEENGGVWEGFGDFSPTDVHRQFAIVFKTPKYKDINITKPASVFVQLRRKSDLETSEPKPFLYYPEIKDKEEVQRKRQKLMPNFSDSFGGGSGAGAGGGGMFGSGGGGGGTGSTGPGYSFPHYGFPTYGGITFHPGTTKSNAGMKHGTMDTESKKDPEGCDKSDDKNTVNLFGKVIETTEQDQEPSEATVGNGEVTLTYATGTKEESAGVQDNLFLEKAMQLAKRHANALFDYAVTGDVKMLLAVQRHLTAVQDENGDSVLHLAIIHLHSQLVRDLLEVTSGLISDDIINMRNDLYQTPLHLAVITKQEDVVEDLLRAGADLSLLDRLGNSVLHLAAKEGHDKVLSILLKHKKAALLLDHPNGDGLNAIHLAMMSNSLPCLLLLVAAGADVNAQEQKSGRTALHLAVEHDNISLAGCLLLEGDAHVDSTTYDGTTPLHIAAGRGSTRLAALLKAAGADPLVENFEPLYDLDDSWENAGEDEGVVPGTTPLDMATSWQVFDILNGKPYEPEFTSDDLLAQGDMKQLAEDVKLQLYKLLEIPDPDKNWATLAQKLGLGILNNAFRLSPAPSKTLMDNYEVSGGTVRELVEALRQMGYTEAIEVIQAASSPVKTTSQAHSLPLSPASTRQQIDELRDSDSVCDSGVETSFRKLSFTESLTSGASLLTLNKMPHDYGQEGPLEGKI
Chain of Nuclear factor erythroid 2-related factor 2 (Homo sapiens) (Q16236 whole entry, looked up): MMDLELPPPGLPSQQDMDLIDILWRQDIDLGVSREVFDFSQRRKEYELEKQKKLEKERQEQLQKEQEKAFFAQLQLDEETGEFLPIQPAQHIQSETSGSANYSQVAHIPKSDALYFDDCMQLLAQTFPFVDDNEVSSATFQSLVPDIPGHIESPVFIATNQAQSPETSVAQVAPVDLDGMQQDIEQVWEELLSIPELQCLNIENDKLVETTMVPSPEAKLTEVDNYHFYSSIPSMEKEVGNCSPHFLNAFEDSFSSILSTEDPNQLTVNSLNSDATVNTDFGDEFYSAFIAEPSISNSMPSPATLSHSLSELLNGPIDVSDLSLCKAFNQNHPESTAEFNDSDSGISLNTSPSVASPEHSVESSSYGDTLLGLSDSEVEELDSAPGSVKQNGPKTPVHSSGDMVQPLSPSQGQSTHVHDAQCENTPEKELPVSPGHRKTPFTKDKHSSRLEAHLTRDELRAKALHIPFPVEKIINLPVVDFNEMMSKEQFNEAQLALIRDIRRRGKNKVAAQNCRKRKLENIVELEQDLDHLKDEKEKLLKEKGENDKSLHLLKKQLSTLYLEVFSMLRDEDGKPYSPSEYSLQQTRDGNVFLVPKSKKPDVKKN

C=CCC1=C(C)C(OC(=O)C2C(C=C(C)C)C2(C)C)CC1=O (stereo unspecified)
active: [1] 84 µM | [3] 90.8 µM and 22.5 µM | [6] 68.4 µM and 79.7 µM and 28.2 µM | [10] 86.3 µM and 83.2 µM and 50 µM | [11] 50 µM | [14] 69.1 µM | [16] 87.3 µM and 50 µM | [17] 86.7 µM
inactive: [1] | [2] | [3] | [4] | MYC, MYC (gene 4609) | [5] | [7] | [8] | [9] | [11] | [12] | [13] | [14] | [15] | [16] | [17] | [18]

O=C(O)COc1nc(Cl)c(Cl)cc1Cl
active: [11] 51 µM
not listed: [6] | [13] | [19]
inactive: all other assays above

CON(C)C(=O)Nc1ccc(Cl)c(Cl)c1
active: [1] 31.6 µM | [2] 12.5 µM | MYC, MYC (gene 4609) 78.6 µM | [6] 65.3 µM | [10] 50 µM
not listed: [13]
inactive: all other assays above
